In the library only some 1.4% were active in any assay of this set; here they are far more common.
AmpC inh no detg: qHTS Inhibitors of AmpC Beta-Lactamase (assay without detergent); P00811; AmpC nitrocefin hydrolysis, absorbance 480 nm, 0.0001% Triton; Potency, µM (titrated, usually from 57.1 µM), usual class: inhibitors; actives 0.52% (n = 330,000); AID 485341, 2010; further: nearly all actives have a fitted effect of over 20% in size
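AmpC (5.3 nM in the dispensed reagent) in 20 mM phosphate pH 7.0 with 0.01% (detergent screen) or 0.0001% Triton X-100 was preincubated with compounds for 15 min at room temperature. Nitrocefin was then added from an 800 uM solution, and hydrolysis was followed at 480 nm.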
TbPYK inhibitor: qHTS of Trypanosoma Brucei Inhibitors | pyruvate kinase (Trypanosoma brucei), Q57TT1 | TbPYK enzyme, Kinase-Glo Plus ATP luminescence, 45 min | Potency, µM (top dose mostly 76.8 µM), most hits filed as inhibitors | actives 0.12% (n = 410,000); further: nearly all actives have a fitted effect of over 50% in size
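Enzyme and substrate buffer are dispensed first and compound is pin-transferred. ADP at 130 uM final then starts the reaction, which runs 45 min at room temperature. Detection reagent is added for 10 min before luminescence is imaged.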
RE007 growth inh: qHTS Assay for Inhibitors of the HIV-1 protein Vpr; AID 651644, 2012; actives 0.21% (n = 360,000); Potency, µM (titrated, usually from 92.2 µM), most hits filed as inhibitors; S. pombe RE007 Vpr strain, BacTiter-Glo ATP luminescence, 24 h; active means well fitted falling curve with a large enough effect; inconclusive means small, poorly fitted or top-dose-only effect; inactive means no such curve, though single readings can be large or run the other way; further: nearly all actives have a fitted effect of over 50% in size
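Fission yeast strain RE007, carrying one chromosomally integrated HIV-1 vpr copy, was seeded at OD 0.01 in PMG+AL medium with 23 nL pinned compound. After 24 h at 30 °C and 99% humidity, viability was read by BacTiter-Glo luminescence.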
LmPK inh: qHTS Assay for Inhibitors of Leishmania Mexicana Pyruvate Kinase (LmPK). Potency, µM (highest dose often 57.5 µM), most hits filed as inhibitors. AID 1721, 2009. actives 0.37% (n = 290,000). purified LmPK, Kinase-Glo ATP luminescence, 1 h. Q27686
Target sequence (Q27686 whole entry, looked up): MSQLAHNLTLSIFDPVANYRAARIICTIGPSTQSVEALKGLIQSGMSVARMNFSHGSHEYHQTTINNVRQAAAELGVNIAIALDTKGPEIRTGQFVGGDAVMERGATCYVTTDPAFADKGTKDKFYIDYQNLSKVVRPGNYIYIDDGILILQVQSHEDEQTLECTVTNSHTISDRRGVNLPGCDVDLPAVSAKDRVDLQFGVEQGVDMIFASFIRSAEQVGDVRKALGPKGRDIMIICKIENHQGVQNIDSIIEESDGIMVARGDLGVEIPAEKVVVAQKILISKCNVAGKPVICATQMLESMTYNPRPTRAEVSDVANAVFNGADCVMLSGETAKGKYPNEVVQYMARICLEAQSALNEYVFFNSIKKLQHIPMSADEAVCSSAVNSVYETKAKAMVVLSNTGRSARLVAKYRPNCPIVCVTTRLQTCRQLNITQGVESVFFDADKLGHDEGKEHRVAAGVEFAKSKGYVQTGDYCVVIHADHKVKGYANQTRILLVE
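In 50 mM imidazole pH 7.2 with 7 mM MgCl2, LmPK (0.1 nM) turned over PEP (0.5 mM) and ADP (0.1 mM) for 1 h at room temperature. Luciferase read-out of ATP.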
Giardia FBPA inh-1: qHTS Assay for Inhibitors of Fructose-1,6-bisphosphate Aldolase from Giardia Lamblia. A8B2U2. purified Giardia FBPA. Potency, µM (highest dose often 59.6 µM), actives largely listed as inhibitors. actives 0.71% (n = 290,000). AID 2451, 2010; further: nearly all actives have a fitted effect of over 55% in size
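Giardia FBPA (40 nM reagent) was preincubated 10 min at RT with compound (up to 57.5 uM final), then substrate plus GAPDH/TPI/NAD/arsenate coupling system with diaphorase/resazurin was added; resorufin fluorescence (525/598 nm) was read after 20 min.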
AmpC detergent: qHTS Inhibitors of AmpC Beta-Lactamase (assay with detergent). AmpC hydrolysis of nitrocefin, absorbance 480 nm, 0.01% Triton. Potency, µM (highest dose often 114 µM), hits mostly inhibitors. actives 0.041% (n = 370,000). AID 485294, 2010; further: nearly all actives have a fitted effect of over 25% in size
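AmpC (5.3 nM in the dispensed reagent) in 20 mM phosphate pH 7.0 with 0.01% (detergent screen) or 0.0001% Triton X-100 was preincubated with compounds for 15 min at room temperature. Nitrocefin was then added from an 800 uM solution, and hydrolysis was followed at 480 nm.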
Giardia growth: qHTS Assay for Inhibitors of Fructose-1,6-bisphosphate Aldolase from Giardia Lamblia: Giardia lamblia growth inhibition | shares compounds with Giardia FBPA inh-1 | Giardia lamblia trophozoite growth inhibition | AID 2785, 2010 | Potency, µM (highest dose often 57.5 µM), actives largely listed as inhibitors | actives 5% (n = 1,500);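 further: trophozoites exposed to compound for 48 h at 37 °C; nearly all actives have a fitted effect of over 70% in size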
Mammal cell tox: qHTS Assay for Inhibitors of Fructose-1,6-bisphosphate Aldolase from Giardia Lamblia: Mammalian cellular toxicity. shares compounds with Giardia FBPA inh-1. mammalian cell viability counter-screen, qHTS. Potency, µM (highest dose often 57.5 µM), most hits filed as inhibitors. actives 4% (n = 1,500);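 further: Chinese hamster ovary cells used as mammalian cytotoxicity surrogate; viability measured as cellular ATP by luminescence; compound exposure lasted 48 h before reading; nearly all actives have a fitted effect of over 60% in size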
Giardia FBPA inh-2: qHTS Assay for Inhibitors of Fructose-1,6-bisphosphate Aldolase from Giardia Lamblia: Primary screen confirmation | actives 5% (n = 1,500) | shares compounds with Giardia FBPA inh-1 | AID 2787, 2010 | purified Giardia aldolase enzyme activity, qHTS | Potency, µM (series often up to 57.5 µM), actives largely listed as inhibitors; further: nearly all actives have a fitted effect of over 45% in size
Rabbit FBPA inh: qHTS Assay for Inhibitors of Fructose-1,6-bisphosphate Aldolase from Giardia Lamblia: Rabbit FBPA Selectivity | shares compounds with Giardia FBPA inh-1 | Rabbit muscle FBPA enzyme inhibition, selectivity counter-screen | Potency, µM (titrated, usually from 57.5 µM), most hits filed as inhibitors | actives 4% (n = 1,500) | AID 2794, 2010; further: nearly all actives have a fitted effect of over 60% in size
GAPDH counter: qHTS Assay for Inhibitors of Fructose-1,6-bisphosphate Aldolase from Giardia Lamblia: Coupling assay counterscreen confirmation; AID 2795, 2010; Potency, µM (titrated, usually from 57.5 µM), usual class: inhibitors; actives 6% (n = 1,500); shares compounds with Giardia FBPA inh-1; GAPDH coupling enzyme counterscreen, biochemical, qHTS; further: nearly all actives have a fitted effect of over 55% in size
Hits are given with their value; i = inactive; ? = inconclusive; nt = no result given; [ ] = dose if it differs, or a comment. Unless noted, the call rests on the fitted dose curve; in most records, active means well fitted curve in the direction sought with a large enough effect; inconclusive means small, poorly fitted or top-dose-only effect, or another doubt; inactive means no such curve, though single readings can be large; an effect the other way counts as inactive or inconclusive.

SMILES	AmpC inh no detg	TbPYK inhibitor	RE007 growth inh	LmPK inh	Giardia FBPA inh-1	AmpC detergent	Giardia growth	Mammal cell tox	Giardia FBPA inh-2	Rabbit FBPA inh	GAPDH counter
COc1ccc(Cc2n[nH]c(=S)n2N)cc1OC	i	?	i	i	13µM	i	i	i	i	i	i
Cc1cc(NC(=O)Nc2nc3c(s2)CCCCCC3)ccc1Br	nt	i	nt	nt	nt	i	nt	nt	nt	nt	nt
O=C1c2cccc3cccc(c23)C(=O)N1OS(=O)(=O)c1ccc(Cl)cc1	i	i	i	i	i	i	nt	nt	nt	nt	nt
CCc1ccc(CNC(=O)c2sc3ncccc3c2-n2c(C)ccc2C)cc1	nt	i	nt	nt	nt	i	nt	nt	nt	nt	nt
CC(C)CC(=O)N1CCN(Cc2ccc(C(F)(F)F)cc2)CC1	i	i	i	i	32µM	i	i	i	i	i	i
CC(C)(C)c1cc(C(C)(C)C)c(NC(=O)c2c[nH]c3ccccc3c2=O)cc1O	nt	i	nt	nt	nt	nt	nt	nt	nt	nt	nt
COc1ccc(NC(=O)c2c(C)oc3ccc(O)c(CN4CCCCCC4)c23)cc1	nt	i	nt	nt	nt	i	nt	nt	nt	nt	nt
CCCCOc1ccc(CNC(=O)CCCN2C(=O)CSc3c2c(C)nn3-c2ccccc2)cc1	nt	i	nt	nt	nt	i	nt	nt	nt	nt	nt
O=c1oc2c(O)c(O)cc3c(=O)oc4c(O)c(O)cc1c4c23	i	i	i	i	2µM	?	i	i	?	?	?
CSCCC(NC(=O)[C@H](Cc1c[nH]c2ccccc12)NC(=O)CNC(=O)[C@H](CCSC)NC(=O)[C@H](Cc1ccc(OS(=O)(=O)O)cc1)NC(=O)[C@@H](N)CC(=O)O)C(=O)N[C@@H](CC(=O)O)C(=O)N[C@@H](Cc1ccccc1)C(N)=O (stereo partly drawn)	nt	i	nt	nt	nt	nt	nt	nt	nt	nt	nt
Cc1ccc(C(=O)/C=C/c2c[nH]c3ccccc23)cc1	i	i	i	i	i	i	nt	nt	nt	nt	nt
CCOc1ccc(S(=O)(=O)N2CCN(c3cc(Cl)ccc3Cl)CC2)c2ccccc12	nt	i	nt	nt	nt	i	nt	nt	nt	nt	nt
CCOC(=O)c1ccc(N2CCN(c3cc(C)ccc3C)CC2)c(NC(=O)Nc2ccccc2)c1	nt	i	nt	nt	nt	i	nt	nt	nt	nt	nt
O=C(Nc1nccc(-c2cccs2)n1)c1ccccc1Cl	i	i	i	i	7.9µM	i	i	i	25µM	25µM	16µM
O=C(O)c1ccc(N/N=C/c2ccc(F)c(F)c2)cc1	i	i	?	i	i	i	nt	nt	nt	nt	nt
CCOC(=O)c1cc(-c2ccc(F)cc2)n(CCC(=O)NC2CCC(C)CC2)c1C (stereo not drawn)	nt	i[15.4 µM]	nt	nt	nt	i	nt	nt	nt	nt	nt

Source: PubChem
